Screens (PubChem BioAssay)
HSP90 refold inh: inhibitors of HSP90 luciferase refolding in rabbit reticulocyte lysate; 0.91% of 290,000 active; luciferase refolding luminescence, 3 h; inhibition, % at 5.6 µM;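 active means inhibition above the screen-wide mean plus 3 SD, computed separately per campaign, cut at about 16% in these data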;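 further: inhibitors lower the luminescence because luciferase stays unfolded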
SENP7 inh: SENP7 protease inhibition; 1.5% of 330,000 active; inhibition, % at 5 µM; AID 434973; recombinant SENP7, Z-RLRGG-aminoluciferin luminescence, 40 min; Q9BQF6;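 active means inhibition above about 50% at the single test dose, limit read from the data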
SENP6 inh: SENP6 protease inhibition | AID 2599 | Recombinant SENP6 catalytic domain, aminoluciferin luminescence | inhibition, % at 10 µM | Q9GZR1 | 1.8% of 330,000 active;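 active means inhibition above about 50% at the single tested dose, limit read from the data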
Target sequence (Q9GZR1 628-1112 limits assumed): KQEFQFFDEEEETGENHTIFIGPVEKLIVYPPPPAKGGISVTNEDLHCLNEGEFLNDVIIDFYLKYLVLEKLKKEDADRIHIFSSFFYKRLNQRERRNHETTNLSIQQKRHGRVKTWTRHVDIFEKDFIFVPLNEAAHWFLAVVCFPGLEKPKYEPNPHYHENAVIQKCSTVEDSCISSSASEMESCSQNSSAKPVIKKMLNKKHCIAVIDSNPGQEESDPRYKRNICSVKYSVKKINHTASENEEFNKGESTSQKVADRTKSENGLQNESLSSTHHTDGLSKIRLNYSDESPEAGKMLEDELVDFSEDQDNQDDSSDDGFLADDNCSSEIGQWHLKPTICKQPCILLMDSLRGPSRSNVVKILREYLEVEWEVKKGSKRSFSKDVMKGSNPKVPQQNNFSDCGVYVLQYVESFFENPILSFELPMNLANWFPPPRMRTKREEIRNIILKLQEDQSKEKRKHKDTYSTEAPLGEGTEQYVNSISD
SENP8 block-1: SENP8 protease inhibition. Q96LD8. purified SENP8, Z-RLRGG-aminoluciferin cleavage, luminescence. inhibition, % at 10 µM. 1.2% of 330,000 active. AID 2540; in the data active means inhibition above about 50%
SENP8 block-2: SENP8 (human) protease inhibition. recombinant SENP8, Nedd8 substrate fluorescence. inhibition, % at 20 µM. AID 602440. Q96LD8. 0.64% of 360,000 active; in the data active means inhibition mostly above about 40%, no sharp cut-off; inactive means mostly below about 27%
Platelet DG rel: platelet dense granule release activity; human platelet-rich plasma, SFLLRN dense granule ATP release, luminescence; inhibition, %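 (compounds screened at 7.5 µM in platelet-rich plasma)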; 0.22% of 300,000 active; AID 1663;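 active means mean replicate score, as percent of positive control, at or above 50; inconclusive means mean below 50 but at least one replicate at or above 50; inactive means mean and every replicate below 50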
HSP90 inh confirm: HSP90 inhibition, confirmation assay. shares compounds with HSP90 refold inh. rabbit reticulocyte lysate, luciferase refolding luminescence, 3 h. inhibition, % at 5.9 µM. 64% of 2,300 active. AID 1846; in the data active means inhibition above about 18%
luciferase ctr: firefly luciferase inhibition, HSP90 counter-screen | shares compounds with HSP90 refold inh | purified native firefly luciferase, luminescence | inhibition, % at 5.9 µM | 48% of 2,300 active | AID 1847;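 active means inhibition above the mean inhibition of all tested sample wells plus 3 SD, cut at about 10% in these data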
SENP8 conf: confirmation of human SENP8 protease inhibitors | AID 488912 | Recombinant SENP8, Z-RLRGG-aminoluciferin luminescence, 60 min | inhibition, % at 12.5 µM | 40% of 6,200 active | shares compounds with SENP7 inh;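 active means mean inhibition across replicates above about 50%, limit read from the data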
SENP6 confirm: human SENP6 inhibition, confirmed. 58% of 6,200 active. inhibition, % at 12.5 µM. shares compounds with SENP7 inh. recombinant SENP6, Z-RLRGG-aminoluciferin luminescence
SENP7 confirm: confirmation of human SENP7 protease inhibitors | shares compounds with SENP7 inh | recombinant SENP7, Z-RLRGG-aminoluciferin luminescence, 40 min | inhibition, % at 12.5 µM | 69% of 6,200 active
Casp3 select: inhibits human caspase-3 in SENP selectivity test | purified caspase-3, Z-DEVD-aminoluciferin luminescence, 60 min | AID 488918 | shares compounds with SENP7 inh | inhibition, % at 12.5 µM | 60% of 6,200 active;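 active means mean inhibition above about 50%, limit read from the data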
Target sequence (P42574 28-227 limits assumed): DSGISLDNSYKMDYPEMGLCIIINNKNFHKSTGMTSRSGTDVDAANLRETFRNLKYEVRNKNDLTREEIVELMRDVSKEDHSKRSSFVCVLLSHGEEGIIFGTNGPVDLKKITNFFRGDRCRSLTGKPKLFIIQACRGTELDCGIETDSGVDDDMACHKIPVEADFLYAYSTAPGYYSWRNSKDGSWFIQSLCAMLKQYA
Luc interf: interferes with luciferase luminescence in SENP counter-screen. shares compounds with SENP7 inh. Pre-incubated SENP8/Z-RLRGG-aminoluciferin, luciferase luminescence interference. inhibition, % at 12.5 µM. 39% of 6,200 active. AID 488919;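 active means mean inhibition above about 50% when retested at one dose, limit read from the data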
Large screens that a line does not name were inactive (follow-up assays come after a bar, where shown). Shown are actives, neighbours in structure and some others; about 2.8% of the full set was active somewhere.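 How the source made its calls, unless noted: active means mean inhibition above about 50% in the one-dose retest (limit read from the data); inactive means the rest.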

COc1ccccc1NC(=O)C1CCCN(c2cnccn2)C1 (stereo unspecified)	none
CC(=O)c1nn(-c2cccc(C)c2)cc1C(=O)c1cccc(Br)c1	none (no result: HSP90 refold inh)
CN1CCN(c2ccc(NC(=O)c3ccc4ccccc4c3)cc2)CC1	HSP90 refold inh 25 | HSP90 inh confirm 31 | luciferase ctr 28
CN(C)c1ccc(/C=c2\sc3n(c2=O)CCCN=3)cc1	HSP90 refold inh 18.2, SENP7 inh 67.9, SENP6 inh 87.0, SENP8 block-1 73.7 | HSP90 inh confirm 65.3 | luciferase ctr 51.7 | SENP8 conf 86.6 | SENP6 confirm 83.7 | SENP7 confirm 95.3 | Casp3 select 84.9 | Luc interf 75.7
COc1cccc(NC(=O)c2cc3ccccc3o/c2=N\O)c1	HSP90 refold inh 48, SENP7 inh 100, SENP6 inh 98, SENP8 block-1 96 | HSP90 inh confirm 66 | luciferase ctr 63 | SENP8 conf 98 | SENP6 confirm 99 | SENP7 confirm 101 | Casp3 select 96 | Luc interf 97
O=C(CSc1ccc(Cl)cc1)Nc1ccccc1Oc1ccccc1	none
N/C(=N\OC(=O)/C=C/c1ccccc1Cl)c1ccncc1	HSP90 refold inh 31 | HSP90 inh confirm inactive | luciferase ctr inactive
COc1ccc2cc3cc(C(=O)NC4CC4)sc3nc2c1	HSP90 refold inh 21, SENP7 inh 85, SENP6 inh 90, SENP8 block-1 71 | HSP90 inh confirm 47 | luciferase ctr 29 | SENP8 conf inactive | SENP6 confirm 81 | SENP7 confirm 99 | Casp3 select 93 | Luc interf inactive
Cc1ccc(S(=O)(=O)Nc2ccc(F)cc2)cc1C(=O)N1CCOCC1	none (no result: HSP90 refold inh, Platelet DG rel)
COc1ccc(N/C=C/C(=O)c2ccccc2)cc1	HSP90 refold inh 53.8, SENP7 inh 96.4, SENP6 inh 94.4, SENP8 block-1 94.6, Platelet DG rel 56.0 | HSP90 inh confirm 88.4 | luciferase ctr 80.6 | SENP8 conf inactive | SENP6 confirm 93.0 | SENP7 confirm 103.1 | Casp3 select 97.1 | Luc interf inactive
Cc1nc(NC(=O)c2ccccc2)sc1-c1csc(NCc2ccccc2)n1	HSP90 refold inh 59.8, SENP7 inh 75.2, SENP6 inh 80.0, SENP8 block-1 63.5 | HSP90 inh confirm 23.6 | luciferase ctr inactive | SENP8 conf inactive | SENP6 confirm inactive | SENP7 confirm inactive | Casp3 select inactive | Luc interf inactive
COc1ccc(S(=O)(=O)NCC(=O)N(Cc2ccco2)C(C(=O)NC(C)(C)C)C(C)C)cc1 (stereo unspecified)	none
Cc1oc(-c2ccc3c(c2)OCCO3)cc1C(=O)O	HSP90 refold inh 95.9, SENP7 inh 97.8, SENP6 inh 99.0, SENP8 block-1 96.8 | HSP90 inh confirm 100.8 | luciferase ctr 91.5 | SENP8 conf 97.9 | SENP6 confirm 100.8 | SENP7 confirm 103.9 | Casp3 select 99.0 | Luc interf 98.8
Cc1nc(NC(=O)c2ccccc2)sc1-c1csc(NCCc2ccccc2)n1	HSP90 refold inh 41.8, SENP7 inh 56.6, SENP6 inh 63.0 | HSP90 inh confirm 19.3 | luciferase ctr inactive | SENP8 conf inactive | SENP6 confirm inactive | SENP7 confirm inactive | Casp3 select inactive | Luc interf inactive
Cc1csc(NC(=O)c2oc3ccccc3c2C)n1	none (no result: HSP90 refold inh)
COc1cc(NC(=O)c2cccc3c2C(=O)N(C2CCCCC2)C3)cc(OC)c1OC	none
CCOC(=O)c1ccccc1NC(=O)Cc1ccc(S(=O)(=O)N2CCCC2)s1	none (no result: HSP90 refold inh, Platelet DG rel)
CCCCc1cc(=O)oc2cc(OCC(=O)NCCN3CCOCC3)ccc12	none
Cc1ccccc1C1CC(c2ccccc2OC(F)F)Nc2ncnn21 (stereo unspecified)	none
Nc1cccc2c1C(=O)N(CCOc1ccccc1F)C2=O	HSP90 refold inh 29.6, SENP7 inh 73.0, SENP6 inh 83.1, SENP8 block-1 72.9 | HSP90 inh confirm 51.4 | luciferase ctr 45.3 | SENP8 conf 79.2 | SENP6 confirm 79.8 | SENP7 confirm 95.2 | Casp3 select 78.7 | Luc interf 82.9
Cc1c(N=Nc2c(-c3ccc([N+](=O)[O-])cc3)[nH]n(C(N)=S)c2=O)cccc1[N+](=O)[O-]	none (no result: SENP7 inh, SENP6 inh, SENP8 block-1, Platelet DG rel)
CCOc1ccc(-c2ccc(SCC)nn2)cc1	HSP90 refold inh 18, SENP7 inh 90, SENP6 inh 65, SENP8 block-1 80 (no result: Platelet DG rel) | HSP90 inh confirm 56 | luciferase ctr 39 | SENP8 conf 59 | SENP6 confirm 68 | SENP7 confirm 85 | Casp3 select 74 | Luc interf inactive
C[C@H](CO)N1C[C@H](C)[C@@H](CN(C)C(=O)c2ccncc2)OCc2cnnn2CCCC1=O	none (no result: HSP90 refold inh, SENP7 inh, SENP6 inh, SENP8 block-1, Platelet DG rel)
COc1ccc(-n2ncc3c(NCCCN4CCOCC4)ncnc32)cc1	HSP90 refold inh 28 | HSP90 inh confirm 32 | luciferase ctr 32
COc1ccc(-n2ncc3c(NCCN4CCOCC4)ncnc32)cc1	HSP90 refold inh 26 | HSP90 inh confirm 27 | luciferase ctr 19
Cc1cc2nc(-c3cccnc3SCC(=O)NC(C)C)[nH]c2cc1C	HSP90 refold inh 33.8, SENP7 inh 87.4, SENP6 inh 90.3, SENP8 block-1 81.8 | HSP90 inh confirm inactive | luciferase ctr inactive | SENP8 conf 86.2 | SENP6 confirm 85.2 | SENP7 confirm 98.1 | Casp3 select 88.2 | Luc interf inactive
